The values that follow come from PubChem BioAssay AID720504 (National Center for Advancing Translational Sciences (NCATS), 2013).

Among all 360,000 compounds or so, about 10,000 (2.8%) were called active. Another 4% or so got no clear call; they are omitted. Many of the other results were omitted from the sample, so actives are more common in it than they were. Unmarked numbers belong to inactive results. Calls follow the shape of the dose curve; as a rule, active = well fitted inhibition curve with a large enough effect; inconclusive = small, poorly fitted or top-dose-only effect; inactive = flat fitted curve, though single readings scatter.
% is scaled to controls: 0 for no effect and ±100 for the full control effect; potency is read from the fitted curve at half-maximal effect.

In the test the target is Serine/threonine-protein kinase PLK1 (Homo sapiens) (UniProt P53350). The experiment in a line: qHTS for Inhibitors of PLK1-PDB (polo-like kinase 1 - polo-box domain): Primary Screen. Also: nearly all actives have a fitted effect of over 65% in size. As to max response, negative = inhibition: series mostly up to about 57 µM. The conditions noted are these: Plk1 PBD binding of FITC phosphopeptide, fluorescence polarization.
Chain of Serine/threonine-protein kinase PLK1 (Homo sapiens) (P53350 whole entry, looked up, the tested form may be a part): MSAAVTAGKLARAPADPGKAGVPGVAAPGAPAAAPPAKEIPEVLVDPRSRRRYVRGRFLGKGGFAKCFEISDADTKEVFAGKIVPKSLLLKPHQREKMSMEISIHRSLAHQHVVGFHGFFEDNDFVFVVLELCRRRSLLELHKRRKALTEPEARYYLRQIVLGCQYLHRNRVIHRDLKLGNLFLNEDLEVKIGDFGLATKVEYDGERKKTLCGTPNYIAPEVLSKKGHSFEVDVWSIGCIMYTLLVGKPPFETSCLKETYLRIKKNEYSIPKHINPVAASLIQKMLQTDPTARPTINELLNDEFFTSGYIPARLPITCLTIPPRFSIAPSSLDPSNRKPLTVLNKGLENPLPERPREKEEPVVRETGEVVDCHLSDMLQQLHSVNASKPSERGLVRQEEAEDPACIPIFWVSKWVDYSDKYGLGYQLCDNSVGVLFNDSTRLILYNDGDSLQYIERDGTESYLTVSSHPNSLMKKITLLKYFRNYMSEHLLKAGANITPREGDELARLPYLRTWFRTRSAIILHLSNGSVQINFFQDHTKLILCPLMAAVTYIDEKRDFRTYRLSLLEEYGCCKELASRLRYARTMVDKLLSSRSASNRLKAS
With `OC(c1ccc(F)cc1)c1ncc(-c2cccc(C(F)(F)F)c2)[nH]1` (stereo not drawn), the max response, negative = inhibition is 1.19%.
As for `CCC(C(=O)NC(C)(C)C)n1c(-c2ccccc2)nc2ccccc21` (stereo not drawn), the max response, negative = inhibition is 0.0436%.
On to `Cc1nc2c(OCC(=O)C(C)(C)C)cccn2c1N(C)Cc1cccs1`, for which the max response, negative = inhibition is -10%.
For `O=C(NCCN1CCOCC1)/C(=C/c1ccc(F)cc1)NC(=O)c1ccccc1`, the max response, negative = inhibition is -12.8%.
Regarding `CN1CCN(C(=O)c2ccc(-c3ccc(Br)cc3)o2)CC1`, the max response, negative = inhibition is -2.57%.
Take `CCCC(=O)N1CCc2[nH]c3ccccc3c2C1`: the Potency was 26.7 µM (active).
For the compound `CC(C)OC(=O)c1cc(NC(=O)C2C3CCC(O3)C2C(=O)O)cc(C(=O)OC(C)C)c1` (stereo not drawn), the max response, negative = inhibition is -3.95%.
Consider `COc1ccc(-n2c(C)cc(C(=O)COC(=O)c3cc(OC)c(OC)cc3NC(=O)c3cccs3)c2C)cc1`, for which the max response, negative = inhibition was -3.08%.
The same measure, in the same setting: then `O=C(Nc1ccc(N2CCOCC2)cc1)c1cccc(S(=O)(=O)N2CCOCC2)c1`, with -5.11%.
With `O=C(NN=Cc1ccccc1O)NN=Cc1ccccc1O`, the max response, negative = inhibition was -11.7%.
On to `CCCCCCN1CCN(C2CN(Cc3cn(Cc4ccc(F)cc4)nn3)S(=O)(=O)C2)CC1` (stereo not drawn), for which the max response, negative = inhibition is 3.67%.
The same measure, in the same setting: for `CC(C)CC1C(=O)N(Cc2cn(Cc3ccco3)nn2)CCS(=O)(=O)N1Cc1ccc(-c2ccc(Cl)c(Cl)c2)cc1` (stereo not drawn) the value was -13.6%.
On to `Cc1nc2ccccc2c(=O)n1CCCn1ccnc1`, for which the Potency was 21.2 µM (active).
With `CNC(=O)c1ccc(CN(C)C(=O)c2cc(C3CC3)nc3c2cnn3C(C)C)cc1`, the max response, negative = inhibition was -13.7%.
Regarding `COc1ccc(CCNC(=O)Nc2ccc3c(c2)c(=O)n(C)n3C)cc1OC`, the max response, negative = inhibition is -18.9%.
As for `N#Cc1c(C(F)(F)F)cc(-c2ccccc2)nc1SCC(=O)N1CCOCC1`, the max response, negative = inhibition was -6.59%.
As for `COc1cccc(NC(=O)CCc2nnc3ccc(N4CCC(C)CC4)nn23)c1`, the Potency was 26.7 µM (active).
Turning to `O=C1NC[C@H](CCCCN2C[C@H](Cc3ccccc3)N(Cc3ccccc3)C(=O)C2=O)N(CCc2ccc(O)cc2)C1=O`, the max response, negative = inhibition was 3.35%.
`CCOc1ccc2c(c1)c(=O)c(S(=O)(=O)c1ccc(C)cc1)cn2CC`: the Potency was 26.7 µM (active).
Take `C=C1C(=O)OC2C1CCC(C)=CCCC1(C)OC21` (stereo not drawn): the max response, negative = inhibition is -24.4%.
Take `O=C1CCC(C(=O)OCC(=O)Nc2ccc(OC(F)F)cc2)=NN1`: the max response, negative = inhibition is -4.05%.
On to `O=C(N/N=C/c1ccc(Cl)cc1)c1nc2ccc([N+](=O)[O-])cc2c(=O)[nH]1`, for which the Potency was 18.9 µM (active).
`COc1cc(/C=C/C(=O)Nc2ccc(OC)c(S(=O)(=O)N3CCOCC3)c2)ccc1OCC#N`: the max response, negative = inhibition is -0.928%.
Turning to `COc1cccc(NC(=O)C2(C)CCN2Cc2ccccc2Cl)c1` (stereo not drawn), the max response, negative = inhibition is 4.24%.
Same read-out and setting: then `COCOCCn1cc(CN2CCS(=O)(=O)N(Cc3ccc(-c4ccc(OC)cc4)cc3)C(CC(C)C)C2=O)nn1` (stereo not drawn), with -17%; and `COC(=O)C[C@H]1C=C[C@@H](NS(=O)(=O)c2ccc(C)cc2)[C@@H](CO)O1`, with 2.12%; and `NS(=O)(=O)c1ccc(CNC(=O)c2cccc(Oc3ccccc3)c2)cc1`, with -1.88%.
In the case of `O=C(N/N=C/c1cccc(Br)c1)c1ccc(N2CCCC2=O)cc1`, the Potency is 26.7 µM (active).
For the compound `O=C(Nc1ccc(Cl)cn1)c1ccccc1-c1ccccc1`, the max response, negative = inhibition was -6.02%.
As for `N#Cc1c(-c2ccccc2)nc(SCc2cccc(C(F)(F)F)c2)[nH]c1=O`, the Potency is 23.8 µM (active).
Turning to `C[C@H]1CN([C@@H](C)CO)C(=O)CCCn2cc(nn2)CO[C@@H]1CN(C)C(=O)Nc1ccccc1`, the max response, negative = inhibition is -14%.
With `Cc1nn(CC(=O)N2CCCCC2)c(=O)c2nn(-c3ccccc3)c(C)c12`, the max response, negative = inhibition was -14.5%.
For the compound `CNc1cncc(-c2ccc(NS(C)(=O)=O)cc2)n1`, the max response, negative = inhibition is 6.53%.
Same read-out and setting: for `COc1ccc(NC(=O)c2cc(=O)[nH]c3ccccc23)cc1S(=O)(=O)N1CCOCC1` the value was -1.4%.
In the case of `Nc1nc2c(ncn2[C@@H]2O[C@H](CNS(=O)(=O)N3CCc4ccccc4C3)[C@@H](O)[C@H]2O)c(=O)[nH]1`, the max response, negative = inhibition was -3.21%.
For the compound `Cc1ccc(CNC(=O)c2cccnc2Cl)cc1`, the max response, negative = inhibition was -17.3%.
`O=C1C(Cl)=C(Oc2ccccc2)C(=O)c2ccccc21`: the Potency was 1.68 µM (active).
Regarding `Cc1ccc(-c2cnc(C(O)c3cccc(C)c3C)[nH]2)cc1` (stereo not drawn), the max response, negative = inhibition is 2.44%.
On to `O=[N+]([O-])/C=C/c1ccc2c(ccn2Cc2ccccc2)c1`, for which the Potency was 3.36 µM (active).
As for `O=C(NCCN1CCN(C(=O)c2cccc([N+](=O)[O-])c2)CC1)C(=O)NCc1ccc(Cl)cc1`, the max response, negative = inhibition was 2.99%.
For the compound `COc1ccccc1N1CC(C(=O)Nc2nnc(SCC(=O)NC(C)C)s2)CC1=O` (stereo not drawn), the max response, negative = inhibition was -26.4%.
The same measure, in the same setting: then `COc1ccc(C)cc1NC(=O)NCc1ccccn1`, with 3.53%.
Regarding `Cc1cc2nc(-c3ccc(F)cc3)c(Cc3ccsc3)n2c(C)c1Br`, the max response, negative = inhibition is -4.34%.
`Cc1ccc(-c2nn(-c3ccccc3)cc2C(=O)NC2CCC(O)CC2)cc1` (stereo not drawn): the max response, negative = inhibition was 6.03%.
In the case of `COc1ccc(C(=O)N2CCCCC2C(=O)Nc2ccc(-n3nc(C)cc3C)cc2)o1` (stereo not drawn), the Potency is 23.8 µM (active).
For `COC(=O)[C@]12CCCCC=C1N(Cc1ccco1)C(=O)[C@H](CC(=O)NCC1CCCCC1)C2`, the max response, negative = inhibition was -3.48%.
As for `CC(Sc1nnc2c(n1)C1CCC2(C)C1(C)C)C(=O)Nc1ccccc1` (stereo not drawn), the max response, negative = inhibition was 1.59%.
Take `Nc1nc2c(ncn2[C@@H]2O[C@H](CNCc3ccc(OCCCN4CCOCC4)cc3)[C@@H](O)[C@H]2O)c(=O)[nH]1`: the max response, negative = inhibition is -2.1%.
Take `CCCN1CCN(CCCNC(=O)CN2C(=O)COc3ccccc32)CC1`: the max response, negative = inhibition was -2.49%.
In the case of `CSc1ccccc1C(=O)Nc1cccc(C(C)=O)c1`, the Potency was 23.8 µM (active).
For `Cc1nn(-c2ccc(F)cc2)c(Cl)c1/C=C(/CCC(=O)O)c1nc2ccccc2s1`, the Potency was 59.7 µM (active).
In the case of `Cc1ccc(-c2ccc(C3=CC(=O)CC(C)(C)C3=O)cc2)cc1`, the max response, negative = inhibition was -0.955%.
Consider `CCCNC(=O)c1cc2c(c(-c3cccc(-c4ccc(C#N)cc4)c3)n1)[C@@H](CCO)N(C(=O)CC)C2`, for which the max response, negative = inhibition was -12.5%.
For `COC(=O)c1ccc2nc(-c3ccccc3)c(Cc3ccc(OC)cc3C)n2c1`, the max response, negative = inhibition is -8.32%.
On the same count and under the same terms, for `CC(C)N(C(=O)COC(=O)c1ccccc1C(=O)N1CCN(c2ccc(F)cc2)CC1)C(C)C` the value was -8.86%.
As for `CCC(C)Sc1nc2c(c(=O)[nH]c(=O)n2C)n1CC(O)COc1cccc2ccccc12` (stereo not drawn), the Potency was 18.9 µM (active).
For `COc1cccc(NC(=O)CCNS(=O)(=O)c2ccc3c(c2)oc(=O)n3C)c1`, the max response, negative = inhibition was -5.8%.
On the same count and under the same terms, then `CCCCCCCCCCOC(=O)Cn1c(COc2ccc(C)cc2)[n+](C)c2ccccc21`, with -18.7%.
Regarding `COCCCNC(NC(=O)c1ccc(OC)cc1)C(Cl)(Cl)Cl` (stereo not drawn), the max response, negative = inhibition was 5.66%.
In the case of `COc1ccc(CNC(=O)C(C)NCc2ccccc2Cl)cc1` (stereo not drawn), the max response, negative = inhibition is 5.25%.
For the compound `CCOC(=O)[C@]12CCCC=C1N(CCC1=CCCCC1)C(=O)[C@H](CC(=O)N1CCCCC1)C2`, the max response, negative = inhibition was -0.904%.
In the case of `O=C(CNC(=O)N1CC(=O)Nc2ccccc21)Nc1ccc(Br)cc1F`, the max response, negative = inhibition was -4.26%.
Consider `O=C(NN=Cc1ccc([N+](=O)[O-])cc1)C1CC1`, for which the max response, negative = inhibition is -0.264%.
With `CCCCCCC(O)(CCN1CCCCC1)c1ccccc1` (stereo not drawn), the Potency was 29.9 µM (active).
Regarding `CCCNC(=O)C1(C)CCN(Cc2csc(-c3ccc(Cl)cc3)n2)C1` (stereo not drawn), the max response, negative = inhibition is -6.86%.
In the case of `O=C1Nc2ccccc2NC(c2ccc3c(c2)OCO3)=C1N(Cc1ccc(F)cc1)C(=O)c1ccco1`, the max response, negative = inhibition is -4.45%.
In the case of `Cc1ccc(C(=O)Nc2nc(N)n(-c3ccccc3)n2)cc1`, the max response, negative = inhibition was -8.25%.
For the compound `COc1ccc(NC(=O)C(NC(C)=O)C(=O)NCc2ccccc2Cl)cc1` (stereo not drawn), the Potency was 15 µM (active).
As to `CNc1cnc(-c2cc(OC)c(OC)c(OC)c2)cn1`, the max response, negative = inhibition is -14%.
In the case of `O=C(Cn1ncc(N2CCCC2)c(Br)c1=O)c1ccc(Cl)cc1`, the max response, negative = inhibition is -7.29%.
As for `CC(C)NC(=O)N1Cc2cc(C(=O)NCC(F)(F)F)nc(-c3cccc(-c4cc5ccccc5o4)c3)c2[C@@H]1CCO`, the max response, negative = inhibition is -2.2%.
For `CC(C)Oc1ccc(Cc2n[nH]c(=S)n2Cc2ccccc2)cc1Cl`, the Potency is 16.8 µM (active).
As for `CC(C)(C)NC(=O)NC(=O)COC(=O)C1c2ccccc2Oc2ccccc21`, the max response, negative = inhibition was -13.1%.
As to `O=C1CCCCC1Sc1ccc(Cl)cc1[N+](=O)[O-]` (stereo not drawn), the Potency is 4.74 µM (active).
`COC(=O)C1=CN(c2c(C)cc(C)cc2C)C(N)=C(C#N)C1c1cccc(F)c1` (stereo not drawn): the max response, negative = inhibition is 0.842%.
For the compound `O=C(c1ccc(F)cc1)n1c(=S)nc2ccccn21`, the Potency is 26.7 µM (active).
For `Cc1nn(C(=O)c2ccoc2C)c(N)c1-c1ccccc1`, the max response, negative = inhibition is -3.12%.
On to `O=C1CC(N2CCN(c3ccc(F)cc3)CC2)C(=O)N1c1ccccc1` (stereo not drawn), for which the max response, negative = inhibition is -2.61%.
On the same count and under the same terms, then `COc1ccc(N2CCN(C(=O)C3CCN(C(=O)c4ccccc4Cl)CC3)CC2)cc1`, with 1.62%.
Turning to `Cc1ccc(NC(=O)O/N=C/c2cccc([N+](=O)[O-])c2)cc1`, the max response, negative = inhibition is -16.5%.
Still for that read-out and setting: then `CC1(C(=O)O)CCCN(C(=O)/C=C/c2ccccc2)C1` (stereo not drawn), with -5.95%; and `COc1ccc(-c2csc(C(O)c3cccc(Cl)c3)n2)cn1` (stereo not drawn), with -6.07%.
As to `Cc1ccc(S(=O)(=O)/N=S(\C)C(C)C)cc1` (stereo not drawn), the Potency was 26.7 µM (active).
On to `Cc1cc(C)c2nc(-c3cccnc3)cc(C(=O)Nc3ccc(S(=O)(=O)Nc4onc(C)c4C)cc3)c2c1`, for which the Potency is 42.3 µM (active).
Take `O=C(NCCc1cccc(F)c1)C1CC(O)CN1C(=O)Nc1ccccc1` (stereo not drawn): the max response, negative = inhibition is -1.53%.
On the same count and under the same terms, for `CC1(C(=O)NCc2ccccc2)CN(S(C)(=O)=O)CC(=O)N1CC(F)(F)F` (stereo not drawn) the value was 3.31%.
As for `C#CCN(C[C@H]1[C@H](OC(=O)NC2CCCC2)[C@H](OC(=O)NC2CCCC2)C[C@H]2C(=O)N(c3ccccc3)C(=O)[C@@H]12)S(=O)(=O)c1ccc(C)cc1`, the max response, negative = inhibition was -0.644%.
For the compound `COc1ccc(C(=O)NC(=O)CSc2nnc(-c3ccco3)n2-c2ccccc2)cc1`, the max response, negative = inhibition is -12.5%.
